Screening results deposited in PubChem by National Center for Advancing Translational Sciences (NCATS).
Most compounds without a hit are left out; they make up all but 7.3% or so of the library.
Vaccinia mCherry – qHTS for Stage-Specific Inhibitors of Vaccinia Orthopoxvirus: mCherry Reporter Primary qHTS; actives 0.63% (n = 310,000); Potency, µM (top dose mostly 36.5 µM), for inactives: at the top dose activity change, negative = inhibition, usual class: inhibitors; AID 720579, 2013; Vaccinia virus mCherry reporter infection, fluorescence; calls by dose curve; tested in A549 cells; further: potency means the concentration at half of the fitted maximal effect; nearly all actives have a fitted effect of over 35% in size
VACV Venus inh – qHTS for Stage-Specific Inhibitors of Vaccinia Orthopoxvirus: Venus Reporter Primary qHTS. Vaccinia virus Venus reporter expression, fluorescence. Potency, µM (doses to about 36.5 µM), inactives show at the top dose activity change, negative = inhibition, hits mostly inhibitors. actives 0.46% (n = 330,000). AID 720580, 2013; calls by dose curve; tested in A549 cells; further: potency means the concentration at half of the fitted maximal effect; nearly all actives have a fitted effect of over 30% in size
HCMV inh – qHTS Assay for inhibitors of the human cytomegalovirus (HCMV) | AID 1259415, 2018 | HFF cells, HCMV-luciferase reporter, 72 h; hits give low values | activity change, negative = inhibition, % at 57.5 µM | actives 4.5% (n = 410,000); in the data active means activity change below about -60%; inconclusive means no clear call, values can overlap the other calls; inactive means above about -39%
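Two compound doses tested in HFFs infected with HCMV-luciferase, MOI 1 PFU/cell, 72 h at 37C. Lysate luminescence read with OneGlo; data normalized against buffer-only and 10uM Salinomycin inhibitor controls.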
HCV inhibitor – qHTS Assay for Inhibitors of Hepatitis C Virus (HCV) | Huh7.5.1 HCVcc-Cre infection, luciferase reporter, 44 h | Potency, µM (top dose mostly 41.8 µM), for the others: top-dose activity change, negative = inhibition, most hits filed as inhibitors | actives 3.4% (n = 340,000) | AID 651820, 2012; active means well fitted inhibition curve with a large enough effect; inconclusive means small, poorly fitted or top-dose-only effect, or another doubt; inactive means no such curve, though single readings can be large or run the other way; further: potency means the concentration at half of the fitted maximal effect
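Infectious HCV cell culture screen: compound-treated cells (1,000/well, pre-plated 4 h) are infected with HCVcc-Cre at roughly 0.5 moi and grown 44 h. Infection is quantified by luciferase signal after 15 min substrate incubation at room temperature.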
FMDV antiviral – High Throughput Screening for Foot and Mouth Disease Virus Antivirals | FMDV antiviral cell-based qHTS | actives 1.2% (n = 410,000) | Potency, µM (doses to about 57.9 µM), for inactives: at the highest dose activity change, negative = inhibition, usual class: inhibitors; calls by dose curve; tested in HEK293T cells; further: read-out not given here; potency means the concentration at half of the fitted maximal effect; nearly all actives have a fitted effect of over 45% in size
Starred values were filed as active, the others as inactive; i = inactive; ? = inconclusive; . = not tested or not shown; [ ] = another dose, or the depositor's remark. On the % scale 0 is the no-effect control and ±100 the full control effect.

SMILES	Vaccinia mCherry	VACV Venus inh	HCMV inh	HCV inhibitor	FMDV antiviral
FC(F)Oc1ccc(NC(=S)Nc2ccc3cn[nH]c3c2)cc1	i	-3%	?	?	14%
CC(=O)Nc1ccc(S(=O)(=O)N2CCCc3ccccc32)cc1	?	-28%	-8	13µM*	-12%
Cc1ccc(S(=O)(=O)Nc2ccc3cn[nH]c3c2)c(C)c1	.	.	9	4%	24%
C[n+]1c(-c2ccccc2)cc2c(=Cc3ccccc3)c3ccccc3n21	i	152%	-99*	?	3.5µM*
COC(=O)c1ccc(NC(=O)c2c(NCc3ccc(OC)c(OC)c3)sc3c2CCCC3)cc1	-7%	-20%	-67*	.	-1%
N#CCCn1c(=O)c(-c2ccc(Cl)cc2)nc2cnc(N3CCNCC3)nc21	.	.	.	.	-4%
COc1c(O)cc2oc3cc(O)c(CC=C(C)C)c(O)c3c(=O)c2c1CC=C(C)C	?	-29%	.	.	-11%
O=C(N/N=C/c1cc(Br)ccc1O)c1cccc(N2CCCC2=O)c1	7.9µM*	?	-12	?	-22%
CCN(c1ccccc1)S(=O)(=O)c1c(C)nc2scc(C)n2c1=O	1%	-5%	-11	.	7%
Cc1ccc(-c2cc(C(=O)Nc3c(C(=O)c4ccc(C)c(F)c4)oc4ccccc34)no2)cc1	-8%	6%	11	.	-17%
C/C(=N/NC(=O)c1ccccn1)c1ccncc1	-11%	-13%	29	38%	48%
Cc1ccc(Cn2c(SCCN3CCCCC3)nc3c2c(=O)n(C)c(=O)n3C)cc1	.	?	-100*	13µM*	0%
